About 370 (0.17%) of roughly 220,000 compounds were called active. The sample as a whole holds a higher share of actives than the screen did. Values without a mark were called inactive.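 Rule for the calls: active = inhibition above the mean inhibition of all tested compounds plus 3 SD, set separately per screening campaign (cut at about 2.9% in these data); inactive = the rest.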

Eukaryotic translation initiation factor 2-alpha kinase 3 (Homo sapiens), sequence (Q9NZJ5 whole entry, looked up, the tested form may be a part): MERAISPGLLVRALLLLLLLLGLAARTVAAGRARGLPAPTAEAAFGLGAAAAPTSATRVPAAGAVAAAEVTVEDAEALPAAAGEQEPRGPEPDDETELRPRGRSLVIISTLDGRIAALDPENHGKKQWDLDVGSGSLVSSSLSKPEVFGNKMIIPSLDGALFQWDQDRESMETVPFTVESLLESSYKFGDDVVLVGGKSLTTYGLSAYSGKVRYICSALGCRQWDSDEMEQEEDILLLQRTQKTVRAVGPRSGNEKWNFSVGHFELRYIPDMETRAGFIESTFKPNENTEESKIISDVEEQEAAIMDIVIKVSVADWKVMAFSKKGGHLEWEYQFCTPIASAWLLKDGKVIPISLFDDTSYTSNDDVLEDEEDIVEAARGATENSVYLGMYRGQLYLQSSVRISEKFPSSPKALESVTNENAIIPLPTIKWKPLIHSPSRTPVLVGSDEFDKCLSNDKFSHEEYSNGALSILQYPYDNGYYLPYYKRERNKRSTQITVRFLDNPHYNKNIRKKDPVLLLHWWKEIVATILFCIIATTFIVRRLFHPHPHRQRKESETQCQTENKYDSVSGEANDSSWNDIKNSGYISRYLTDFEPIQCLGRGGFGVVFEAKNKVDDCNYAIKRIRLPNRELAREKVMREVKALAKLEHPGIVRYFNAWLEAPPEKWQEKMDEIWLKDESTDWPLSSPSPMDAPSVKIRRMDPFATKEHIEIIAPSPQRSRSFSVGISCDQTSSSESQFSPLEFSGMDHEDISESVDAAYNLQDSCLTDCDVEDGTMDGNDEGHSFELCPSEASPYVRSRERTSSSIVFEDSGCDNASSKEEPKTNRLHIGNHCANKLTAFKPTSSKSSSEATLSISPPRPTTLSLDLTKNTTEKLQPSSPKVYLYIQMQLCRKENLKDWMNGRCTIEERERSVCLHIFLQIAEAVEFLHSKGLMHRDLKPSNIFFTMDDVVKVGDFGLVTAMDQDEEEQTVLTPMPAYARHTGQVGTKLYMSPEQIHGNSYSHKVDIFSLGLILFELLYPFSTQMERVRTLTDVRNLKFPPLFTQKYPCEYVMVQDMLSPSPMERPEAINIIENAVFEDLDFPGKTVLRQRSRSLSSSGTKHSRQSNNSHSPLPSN

This test concerns the target Eukaryotic translation initiation factor 2-alpha kinase 3 (Homo sapiens) (UniProt Q9NZJ5). As to the kind of experiment: SEAP translation reporter rise after PERK-DD activation – CHO PERK-DD cells, SEAP luminescence, HTS, PERK inhibitor project, primary screen (AID 1416).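 Note: PERK kinase domain activated by AP20187 dimerizer at 100 nM; 0% = DMSO with dimerizer and 100% = rapamycin at 8.4 µM.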 The conditions noted are these: CHO PERK-DD fusion, at 5.6 µM, active compounds read high.
Consider `O=S(=O)(Nc1ncccn1)c1ccc(NS(=O)(=O)c2cccc(Cl)c2Cl)cc1`, for which the inhibition was 0.64%.
The result for `COc1ccc(N2C(=O)C(Cc3ccccc3)NC2=S)cc1` (stereo not drawn) reads 0.37%.
In the case of `CC(=O)Nc1ccccc1NC(=O)c1cc(C)cc(C)c1`, the inhibition is 0.02%.
Under `CC(C)CNC(=O)CC(NCC(C)C)C(=O)O` (stereo not drawn) stands 0.39%; under `CC(C)CNC(=O)C(=O)Nc1ccc(N(C)C)cc1`, 0.89%.
`COCCNC(=O)CN(C(=O)CCC(=O)Nc1cc(C)on1)c1ccc(C)cc1C`: the inhibition is 3.05% (active).
As for `Cc1cccc(N2CCN(c3ccc(NC(=O)/C=C\C(=O)O)cc3)CC2)c1`, the inhibition was 0.1%.
As for `Cc1cccc(C(=O)Nc2ccc(C(=O)/C=C/c3cccs3)cc2)c1`, the inhibition is -1.44%.
`S=c1[nH]nc(COc2ccccc2)n1-c1ccccc1`: the inhibition is 0.99%.
Under `O=C(CCNc1n[nH]c(=O)[nH]c1=O)N/N=C\c1ccc(Br)cc1` stands 1.9%.
For the compound `N#CC1=C(N)N(c2ccc(F)cc2)C(=O)C1`, the inhibition is 0.76%.
Regarding `COc1cc(NS(=O)(=O)c2ccc(NC(=O)CN3C(=O)c4ccccc4C3=O)cc2)ncn1`, the inhibition was 2.32%.
Under `C=CCSc1nc(N)cc(=O)[nH]1` stands 2.99% (active); under `O=[N+]([O-])/C(N=Nc1ccccc1)=N\Nc1ccccc1`, 0.56%; under `Cc1c(Cl)c([N+](=O)[O-])nn1CC(=O)NCC1CCCO1` (stereo not drawn), 0.38%.
For the compound `CSc1ccc(NC(=O)/C=C/C(=O)O)cc1`, the inhibition is 0.87%.
Under `CN(C)S(=O)(=O)c1ccc(NC(=O)N2CCOCC2)cc1` stands 0.79%; under `CC(=O)NCc1ccc(S(=O)(=O)NC2CCN(Cc3ccccc3)CC2)cc1`, 1.04%.
Under `CSc1ccccc1C(=O)NCc1ccccc1` stands 1.84%; under `C#CCNC(=O)C1=C[C@@H](c2ccccc2)[C@H](CCCO)[C@@H](OCC)O1`, 0.82%.
Under `COc1ccc2[nH]c3ccc(OC)cc3c2c1` stands -0.09%; under `O=C(c1cccc(S(=O)(=O)N2CCCC2)c1)N(Cc1ccco1)C1CCS(=O)(=O)C1` (stereo not drawn), 0.31%.
In the case of `CC1=NN(C(C)C)C(=O)C1`, the inhibition was 0.1%.
Under `CCCn1nnnc1NC(=O)COc1ccc(Cl)cc1C` stands -0.15%; under `COc1ccc([N+](=O)[O-])cc1N(CC(O)Cn1nnc2ccccc21)S(=O)(=O)c1ccc(C)cc1` (stereo not drawn), -0.77%; under `CCOc1ccc(/C=N/NC(=O)CSc2ccccn2)cc1O`, -0.92%.
Consider `Cc1ccccc1-n1nc(C)c2cc(C(=O)NC3CC3)sc21`, for which the inhibition is -1.39%.
Turning to `Cc1ccccc1C(=O)Nc1ccc(N2CCCCCC2)cc1`, the inhibition is -0.25%.
The result for `CN(C)/C=C(/C(=O)c1ccc(Cl)c(Cl)c1)c1nnnn1-c1ccccc1` reads 1.85%; that for `CSCC[C@H](NC(=O)NCCc1ccc(F)cc1)C(=O)O`, 0.4%; that for `CCOC(=O)CN1C(=O)N[C@@H](c2ccc(Br)cc2)C(C(C)=O)=C1C`, 0.08%.
With `CC1CN(C2CCN(C(=O)COc3ccccc3)CC2)CC(C)O1` (stereo not drawn), the inhibition was 0.89%.
On to `O=C(Nc1cccc(F)c1)N1C2CCC1CC(O)(c1cccnc1)C2` (stereo not drawn), for which the inhibition was 0.63%.
As to `Cc1cc(Cl)ccc1OCCCC(=O)NCc1ccccn1`, the inhibition was 0.34%.
Under `CCOc1c(Br)cc(/C=C2\C(=O)N(CCC#N)N=C2C)cc1OC` stands 1.06%; under `Cc1cccc(C)c1NC(=O)Nc1ccccc1-n1ccnc1`, 1.72%; under `O=C1C=CC(=O)N1c1ccc(N2CCCCC2)cc1`, 3.21% (active).
With `CCOCCCNC(=O)C(=O)NCCCOCC`, the inhibition is 0.9%.
The result for `O=C(CN1CCN(S(=O)(=O)c2ccc3ccccc3c2)CC1)NC(=O)NC1CCCCC1` reads -1.71%.
The result for `CC(CC(=O)Nc1ccccc1)n1ccnc1` (stereo not drawn) reads 0.1%; that for `O=C(O)CCCC(=O)Nc1ccccc1-n1ccnc1`, 3.15% (active); that for `O=C(NC(=O)c1cc(OCC(F)(F)F)ccc1OCC(F)(F)F)Nc1ccccc1`, 0.87%.
Consider `CC1=C(C(=O)N(C)C)C(c2ccccc2OC(F)F)NC(=O)N1` (stereo not drawn), for which the inhibition was 1.73%.
Under `O=C1COc2ccc(C(=O)COC(=O)c3cccnc3Cl)cc2N1` stands 0.94%; under `O=C(NCCc1ccc(F)cc1)c1n[nH]c2ccccc12`, 0.75%.
Under `COc1ccccc1N=C(C)C1=C(O)COC1=O` stands 0.22%; under `O=C1c2ccccc2C(=O)c2c1cccc2N1CCN(CCO)CC1`, -0.7%; under `CCCCc1nnc(NC(=O)CSc2nc(N)cc(=O)[nH]2)s1`, 0.08%.
Under `CCOC(=O)C1=C(C)N=C2c3ccccc3C(=O)C2C1c1ccc(Br)cc1` (stereo not drawn) stands 0.04%.
Take `CC(=O)c1ccc2c(c1)OCCOCCOc1ccc(C(C)=O)cc1OCCOCCO2`: the inhibition was -1%.
Turning to `CCCCn1nc(C(=O)Nc2ccc(S(=O)(=O)Nc3ncccn3)cc2)c2ccccc2c1=O`, the inhibition is 0.72%.
The result for `Cc1ccc(Oc2cnn(-c3ccccc3)c(=O)c2Br)cc1` reads 2.99% (active).
The result for `c1nc(COc2nsnc2N2CCOCC2)cs1` reads 0.89%.
Under `COc1cc(C(=O)N2CCN(C/C=C/c3ccccc3)CC2)cc(OC)c1C` stands -0.57%; under `COc1ccccc1-n1c(-c2cc(-c3ccco3)[nH]n2)n[nH]c1=S`, 1.16%; under `O=[N+]([O-])c1ccccc1NCc1ccccc1Cl`, 0.13%.
Take `COC(=O)CSc1nc2c(c(C3CC=CCC3)c1C#N)CCC2` (stereo not drawn): the inhibition is 0.22%.
For `CS/C(=C\[N+](=O)[O-])Nc1ccc(C)cc1`, the inhibition was 1.47%.
On to `Cc1ccc(S(=O)(=O)NCC(=O)N(CC(=O)NC(C)(C)C)Cc2cccs2)cc1`, for which the inhibition is 1.04%.
In the case of `COc1cccc(C2SCC(=O)N2c2cccc(C)c2)c1OC` (stereo not drawn), the inhibition is 0.28%.
Under `O=C(O)/C=C\C(=O)Nc1ccc(OCc2ccccc2)cc1` stands 1.09%; under `Cn1c(=O)c2cc(S(=O)(=O)NCCC(=O)Nc3ccc(F)cc3F)ccc2n(C)c1=O`, 2.78%.
The result for `CCN(CCCNC(=O)C1CCN(S(=O)(=O)c2cnc[nH]2)CC1)c1ccccc1` reads -0.73%.
With `COCc1c(C(=O)OCc2c(C)noc2C)oc2ccccc12`, the inhibition was 1.59%.
Under `COC(=O)c1cc2n(n1)CCCNC2=O` stands 0.06%; under `O=C(CC1Nc2ccccc2NC1=O)Nc1ccccc1NC(=O)CC1Nc2ccccc2NC1=O` (stereo not drawn), 0.97%.
Consider `Nc1ccc(S(=O)(=O)Nc2nccc(/C=C/c3ccc(Br)s3)n2)cc1`, for which the inhibition was 1.17%.
The result for `O=C(Nc1cccnc1)c1cc([N+](=O)[O-])ccc1Cl` reads 1.12%.
In the case of `COc1ccc(CN2CCCC(CNC(=O)c3ccc(F)cc3)C2)cc1OC` (stereo not drawn), the inhibition was 0.78%.
In the case of `Cc1nn(Cc2ccccc2Cl)c(C)c1NC(=O)Cn1nc([N+](=O)[O-])c(Cl)c1C`, the inhibition is -0.58%.
As for `NC(=O)c1ccc(N2CCOCC2)nc1`, the inhibition was 2.55%.
The result for `Cc1ccoc1C(=O)Nc1cccc(Oc2ccccc2)c1` reads -1%; that for `COc1ccccc1Cn1c(C)nnc1-c1cnn(C)c1N`, 0.89%.
For `CCOc1ccc(CCNC(=O)C(CC)n2nc(C)n3c(cc4sccc43)c2=O)cc1OCC` (stereo not drawn), the inhibition is -0.56%.
For the compound `O=[N+]([O-])c1ccc2c(c1)C(N1CCOCC1)/C(=C/C1(O)CCCCC1)O2` (stereo not drawn), the inhibition is -1.29%.
For the compound `C=CCSc1nc2ccccc2[nH]1`, the inhibition was -0.36%.
Under `OCCN1CCN(C(=S)c2ccc(-c3ccccc3)cc2)CC1` stands 0.18%.
`O=c1[nH][nH]c(=O)c2cc(N3CCCC3)ccc12`: the inhibition is 0.69%.
As to `Cc1ccc2cc(/C=N/NC(=O)[C@@H]3CCCN3)c(Cl)nc2c1`, the inhibition was -0.87%.
Consider `CCC(C)OC(=O)C(C)Oc1ccc(-c2ccccc2)cc1` (stereo not drawn), for which the inhibition is -0.27%.
In the case of `CCCCC(CC(C)O)c1n[nH]c(=S)n1-c1ccccc1` (stereo not drawn), the inhibition is 0.58%.
The result for `Cc1ccc(Cl)c(NC(=O)CN(C)CC(=O)Nc2ccc(F)c(F)c2F)c1Cl` reads 0.24%; that for `O=C(C1CCCN1S(=O)(=O)c1ccc(Br)cc1)N1CCOCC1` (stereo not drawn), 1.24%; that for `CC(=O)Nc1cccc(/C(C)=N/NC(=O)c2c(-c3ccccc3Cl)noc2C)c1`, -0.07%.
Consider `COCc1c(C(=O)N/N=C/C2CC=CCC2)nnn1-c1nonc1N` (stereo not drawn), for which the inhibition was 0.44%.
Under `CS(=O)(=O)N(CC(=O)Nc1ccc(F)cc1F)c1cccc([N+](=O)[O-])c1` stands 1.41%; under `CC(=O)c1ccc(NC(=O)CSC(=S)N2CCCC2)cc1`, -0.15%; under `CC(=O)c1cc2c(cc1NC(=O)CN1CCCCCC1)OCO2`, -1.22%.
Under `Cc1nc(CN2CCN(C(=O)CCc3nnc(Cc4c[nH]c5ccccc45)o3)CC2)cs1` stands 0.14%; under `CC(=O)c1cc2c(cc1N)OCO2`, 4.03% (active).
With `CCc1cc(CNC(=O)CC2C(=O)NCCN2CC2CCCCC2)on1` (stereo not drawn), the inhibition is -0.53%.
Under `CC(=O)NC1=NN(C(C)=O)C(C)(c2ccc(C)cc2)S1` (stereo not drawn) stands 0.26%; under `Cc1ccccc1C1=N/C(=C/c2cccnc2)C(=O)O1`, 0.44%.
Under `Cc1cc(C)n(CC(O)CN(c2ccccc2)S(=O)(=O)c2ccc3ccccc3c2)n1` (stereo not drawn) stands 0.84%; under `O=C(Nc1ccccc1)OCc1cc(-c2ccc(Cl)cc2)on1`, 3.15% (active).
Consider `CCn1nc(C)c(CN2CCN(Cc3ccc(OC)c(C)c3C)C(CCO)C2)c1C` (stereo not drawn), for which the inhibition was -0.31%.
With `CCOC(=O)c1ccc(NC(=O)c2cc(=O)[nH]c3ccccc23)cc1`, the inhibition was 0.84%.
Turning to `Cc1cc(-c2n[nH]c(=S)n2-c2ccc(C)c(C)c2)no1`, the inhibition was 3.32% (active).

The values are drawn from PubChem BioAssay AID1416 (The Scripps Research Institute Molecular Screening Center, 2008).
